Values joined by “and” are separate entries in the source; they are usually repeats but may differ in a detail not shown here. Equal values may be shown once. Active and inactive are the calls of the source. Rule as the data show it, unless noted: active = inhibition above about 80%; inactive = the rest.
Tests used:
[1] = viability loss with induced miR-34 in A549 – imaging, A549 dox-inducible miR-34, nuclei and caspase counts, primary screen (AID 1347080;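 active = compounds whose cell count with miR-34 switched on is under 0.7 times the count with it off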); conditions: A549 miR-34 inducible, Hoechst nuclei count, 48 h
[2] = MELAS cybrid and Rieske KO viability enhancers – cell-based, MELAS cybrids, Rieske KO mouse fibroblasts, CellTiter-Glo, primary screen (AID 1508586;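 active = mean z-score across replicates of 1.96 or higher in either the MELAS or the Rieske mutant cell line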;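 also: z relative to plate mean and SD of compound and empty wells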); conditions: low glucose
[3] = growth inhibition, single agent or in combination, cell-based, chromothripsis tumors, cisplatin or BGB combos (AID 1671449); conditions: LFS_MB_P medulloblastoma cells;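 also: cells exposed for 96 hours; 0% = vehicle DMSO and 100% = killing by high DMSO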
[4] = growth inhibition, single agent and combos, cell-based, chromothripsis tumors, cisplatin or BGB combos (AID 1671450); conditions: HDN33 neuroblastoma cells, stronger effect = higher value;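 also: cells exposed to compound for four days; 0% = vehicle DMSO and 100% = cell killing by high DMSO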
[5] = growth inhibition, single agents and combos, ICB984, cell-based, cisplatin or BGB combos, synergistic combos for chromothripsis tumors (AID 1671451; call rule not given here;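 also: cells exposed for 96 hours before readout; 0% = vehicle DMSO and 100% = killing by high DMSO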); conditions: ICB984 medulloblastoma cells, drug combinations, stronger effect = higher value
[6] = growth inhibition, single agents and combos, LFS_MB_1R, cell-based, cisplatin or BGB combos, synergistic combos for chromothripsis tumors (AID 1671452); conditions: LFS_MB_1R medulloblastoma cells, stronger effect = higher value;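 also: cells exposed for 96 hours before readout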
[7] = growth inhibition, single agents and combos, HTB85, cell-based, BGB or cisplatin IC20 combos, synergistic combos for chromothripsis tumors (AID 1671453); conditions: HTB85 osteosarcoma cells, drug combinations, stronger effect = higher value;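 also: cells exposed for 96 hours before readout; 0% = vehicle DMSO and 100% = high DMSO killing control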
[8] = growth inhibition, single agents and combos, CRL2098, cell-based, BGB or cisplatin IC20 combos, synergistic combos for chromothripsis tumors (AID 1671454); conditions: CRL2098 osteosarcoma cells, drug combinations, stronger effect = higher value;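 also: cells exposed for 96 h before readout; 0% = vehicle DMSO and 100% = killing by high DMSO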
[9] = growth inhibition, single agents and combos, HD-MB03, cell-based, BGB or cisplatin IC20 combos, synergistic combos for chromothripsis tumors (AID 1671455; in the data active = inhibition above about 83%;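 also: 0% = vehicle DMSO and 100% = high DMSO as cytotoxic control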); conditions: HD-MB03 medulloblastoma cells, stronger effect = higher value
[10] = growth inhibition, single agents and combos, UWB1.289, cell-based, BGB or cisplatin combos, synergistic combos for chromothripsis tumors (AID 1671456); conditions: UWB1.289 ovarian carcinoma cells, stronger effect = higher value;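 also: cells exposed to compound for four days; 0% = vehicle DMSO and 100% = killing by high DMSO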
[11] = growth inhibition, single agents and combos, LFS_MB_2R, cell-based, cisplatin combos, synergistic combos for chromothripsis tumors (AID 1671457); conditions: LFS_MB_2R medulloblastoma cells, stronger effect = higher value;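 also: cells exposed to compound for four days before readout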
[12] = growth inhibition, MDA-MB-436, cell-based, BGB or cisplatin combos, synergistic combos for chromothripsis tumors (AID 1671458; call rule not given here;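 also: cells exposed for 96 hours; 0% = vehicle DMSO and 100% = killing by high DMSO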); conditions: MDA-MB-436 breast carcinoma growth inhibition, drug combinations, stronger effect = higher value
[13] = UWB1.289_BRCA1 ovarian cancer growth, cell-based, BGB or cisplatin combinations (AID 1671459); conditions: UWB1.289 BRCA1 ovarian carcinoma, drug combinations, stronger effect = higher value
[14] = drug combination toxicity in non-malignant astrocytes – cell-based, BGB or cisplatin IC20 combos, cytotoxicity control for chromothriptic childhood tumor combination screen (AID 1671460); conditions: Human astrocytes, viability inhibition, drug combinations, at 0.5 µM, stronger effect = higher value;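 also: cells exposed to compounds for 96 hours before viability readout; 0% = vehicle and 100% = killing control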
[15] = BT084 cell growth, single and combined drugs, ICGC_MB145, cisplatin and BGB IC40 combos (AID 1671461); conditions: BT084 medulloblastoma cells, drug combinations, stronger effect = higher value;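 also: cells exposed to drugs for 96 hours; 0% = vehicle DMSO and 100% = high DMSO full killing control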
[16] = RCMB18 cell growth, single agent and combined, cisplatin and BGB IC40 combos (AID 1671462); conditions: RCMB18 medulloblastoma cells, stronger effect = higher value;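 also: cells exposed to compound for four days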
[17] = CRL1545 cell growth, single agent and combined, cisplatin and BGB IC20 combos (AID 1671464); conditions: CRL1545 osteosarcoma cells, stronger effect = higher value;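 also: cells exposed to compound for 96 hours before readout; 0% = vehicle DMSO and 100% = high DMSO killing control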
[18] = measured here: combination with BGB IC40, at 0.05 µM
[19] = measured here: with BGB IC20 combination, at 0.5 µM
[20] = measured here: with cisplatin IC20 combination, at 0.5 µM
[21] = measured here: combination with cisplatin, at 0.5 µM
[22] = measured here: combination with cisplatin, at 5 µM

With `Nc1ccn(C2OC(CO)C(O)C2(F)F)c(=O)n1` (centres undefined) the fold change ([1]; stronger effect = lower value, cell number ratio, induced over uninduced) was 1.02 (inactive), the fold change ([1]; measured here: relative caspase fold change +Dox/-Dox) was 0.857 and the cell count ([1]; measured here: total cells with miR-34 induction, stronger effect = lower value) was 1840. The cell count ([1]; measured here: total cells without miR-34 induction) was 1810, the z-score ([2]; MELAS cybrid survival, CellTiter-Glo 48 h, stronger effect = higher value) was 2.35 (active) and the z-score ([2]; Rieske KO mouse fibroblast survival, CellTiter-Glo 72 h) was -0.225. For the same compound, the inhibition ([3]; at 0.5 µM, stronger effect = higher value) was 12.8% (inactive) and -24.1% (inactive) and -14.5% (inactive), the inhibition ([3]; measured here: combination with BGB IC20, at 0.005 µM) was -8.46% and 7.63% and 14% and the inhibition ([3]; measured here: combination with BGB IC40, at 0.005 µM) was -8.25% and -29.3% and -2.14%. The inhibition [3, 18] was -22.1% and -15.3% and -25.2%, the inhibition ([3]; measured here: combination with cisplatin, at 0.5 µM, stronger effect = higher value) was 91.7% and -25.4% and 35.7% and the inhibition ([3]; measured here: combination with cisplatin, at 5 µM, stronger effect = higher value) was 65.8% and 67.6% and 88%. The inhibition ([4]; BGB combo, at 5 µM) was 86.4% and 89.9% and 88.8%, the inhibition ([4]; at 0.5 µM) was 87.6% (active) and 87.3% (active) and 83.2% (active) and the inhibition ([4]; cisplatin combo, at 5 µM) was 81.7% and 86.5% and 82.8%. For the same compound, the inhibition [4, 19] was 88.2% and 89.8% and 84.6%, the inhibition [4, 20] was 86.2% and 82.4% and 79.7% and the inhibition ([4]; single agent, at 5 µM) was 88.8% and 90% and 87.7%. The inhibition ([5]; BGB IC20 combo, at 0.005 µM) was -3.49% and -7.36% and -23.1%, the inhibition ([5]; BGB IC40 combo, at 0.005 µM) was -5.04% and 4.53% and 16% and the inhibition ([5]; BGB IC40 combo, at 0.05 µM) was 26% and 33.4% and 30.2%. For the same compound, the inhibition ([5]; at 0.5 µM) was -22.9% (inactive) and -37.1% (inactive) and -18.5% (inactive), the inhibition ([5]; cisplatin combo, at 0.05 µM) was 26% and 30.8% and 27.7% and the inhibition ([5]; cisplatin combo, at 0.5 µM) was -43.1% and -45% and -7.88%. The inhibition ([5]; cisplatin combo, at 5 µM) was -24% and -19.7% and -23.1%, the inhibition ([5]; measured here: 5 uM single agent, at 5 µM) was -32.2% and -6.79% and -21% and the inhibition ([6]; at 0.5 µM) was -17.1% (inactive) and -7.38% (inactive) and 7.19% (inactive). The inhibition [6, 18] was -7.29% and 0.139% and -43.6%, the inhibition [6, 21] was 49.7% and 24.2% and 32.2% and the inhibition [6, 22] was 66.7% and 77.2% and 68.3%. The inhibition ([7]; at 0.5 µM) was 86.6% (active) and 90.3% (active) and 89.1% (active), the inhibition ([7]; measured here: with BGB IC20, at 0.5 µM) was 76.2% and 85.7% and 83.4% and the inhibition ([7]; measured here: with BGB IC20, at 5 µM) was 72.1% and 73.5% and 75.1%. The inhibition ([7]; measured here: with cisplatin IC20, at 0.5 µM) was 91.2% and 91.9% and 89.4%, the inhibition ([7]; measured here: with cisplatin IC20, at 5 µM) was 90.4% and 93.2% and 92.8% and the inhibition ([7]; single agent, at 5 µM) was 92.2% and 93.6% and 92.8%. For the same compound, the inhibition ([8]; at 0.5 µM) was 68.5% (inactive) and 65.4% (inactive) and 40.8% (inactive), the inhibition ([8]; measured here: combination with BGB at IC20, at 0.5 µM) was 53% and 49.8% and 5.09% and the inhibition ([8]; measured here: combination with cisplatin at IC20, at 0.5 µM) was 70.5% and 84.6% and 51.6%. For the same compound, the inhibition ([9]; at 0.5 µM) was 92.5% (active) and 91.3% (active), the inhibition ([9]; measured here: combo with BGB at IC20, at 0.5 µM) was 87.4% and 87.6% and 86.6% and the inhibition ([9]; measured here: combo with cisplatin at IC20, at 0.5 µM) was 96.8% and 96.7% and 96%. For the same compound, the inhibition ([10]; at 0.5 µM) was 36.9% (inactive) and 40.6% (inactive) and 36.4% (inactive), the inhibition ([10]; measured here: inhibition with BGB combination, at 0.05 µM) was -8.95% and 6.66% and -8.78% and the inhibition ([10]; measured here: inhibition with cisplatin combination, at 0.05 µM) was 34.8% and 31% and 33.4%. The inhibition ([11]; at 0.5 µM) was -9.87% (inactive) and -8.63% (inactive) and -0.27% (inactive), the inhibition [11, 21] was 22.8% and 20.6% and 41.7% and the inhibition [11, 22] was 40.3% and 52.4% and 57.5%. For the same compound, the inhibition ([12]; at 0.5 µM) was 67.3% (inactive) and 69.9% (inactive) and 70.3% (inactive), the inhibition ([12]; measured here: BGB combination, at 0.5 µM) was 56.1% and 61.1% and 59% and the inhibition ([12]; measured here: BGB combination, at 5 µM) was 58% and 56% and 66.5%. For the same compound, the inhibition ([12]; measured here: cisplatin combination, at 0.5 µM) was 71.9% and 76.1% and 74.4%, the inhibition ([12]; measured here: cisplatin combination, at 5 µM) was 77.8% and 78.1% and 78.7% and the inhibition ([13]; BGB combination, concentration series, at 5 µM) was 71.1% and 55.2% and 80.4%. The inhibition ([13]; at 0.5 µM) was 43.5% (inactive) and 49.4% (inactive) and 43.9% (inactive), the inhibition ([13]; cisplatin combination, concentration series, at 5 µM) was 101% and 97.9% and 125% and the inhibition [14] was 70% (inactive) and 73.6% (inactive) and 72.6% (inactive). For the same compound, the inhibition ([14]; measured here: combo with BGB IC20) was 71.3% and 72.2% and 72.3%, the inhibition ([14]; measured here: combo with cisplatin IC20) was 58.6% and 65% and 62% and the inhibition ([15]; at 0.5 µM) was -11% (inactive) and -2.39% (inactive) and 3.77% (inactive). The inhibition ([15]; cisplatin combination, at 0.5 µM) was 30.6% and 26.6% and 14.1%, the inhibition ([15]; cisplatin combination, at 5 µM) was 52.1% and 55.8% and 69.2% and the inhibition ([15]; measured here: BGB IC40 combination 0.05 uM, at 0.05 µM) was -18.1% and -16.5% and -27.6%. For the same compound, the inhibition ([15]; single agent, at 5 µM) was 11.1% and 16.6% and 14.7%, the inhibition ([16]; at 0.5 µM) was 5.91% (inactive) and 3.99% (inactive) and 14.1% (inactive) and the inhibition ([16]; cisplatin combo, at 5 µM) was 85.9% and 82.9%. The inhibition ([16]; measured here: BGB IC40 combination, at 0.05 µM) was -10.4% and -39% and -30%, the inhibition [16, 21] was 68.2% and 64.5% and 57.4% and the inhibition ([16]; single agent, at 5 µM) was 10.1% and 16.5% and 18.8%. The inhibition ([17]; at 0.5 µM) was 65.3% (inactive) and 70.4% (inactive) and 61.5% (inactive), the inhibition [17, 19] was 73.4% and 66.6% and 67.9% and the inhibition [17, 20] was 61.3% and 72.3% and 57.7%. For the same compound, the inhibition ([17]; single agent, at 0.05 µM) was 71.8% and 61.1% and 53.4% and the inhibition ([17]; single agent, at 5 µM) was 87.7% and 91.1% and 81.7%.

Reference: PubChem BioAssay
